Inconclusive results are not listed. Activity calls are given as the source filed them. The calls were made as follows: active = hit-call score of the fitted dose curve at least 0.9, where 1 is the maximum; inconclusive = response in the unintended direction; inactive = score below 0.9.
biological target: Oxysterols receptor LXR-alpha (Homo sapiens) (UniProt Q13133); experiment: ATG_LXRa_TRANS: Attagene TRANS-FACTORIAL HepG2 Assay for human Liver X Receptor alpha (LXRa) (AID 2282980); details: HepG2 Attagene TRANS reporter, LXRa transactivation
Sequence (Q13133 whole entry, looked up, the tested form may be a part): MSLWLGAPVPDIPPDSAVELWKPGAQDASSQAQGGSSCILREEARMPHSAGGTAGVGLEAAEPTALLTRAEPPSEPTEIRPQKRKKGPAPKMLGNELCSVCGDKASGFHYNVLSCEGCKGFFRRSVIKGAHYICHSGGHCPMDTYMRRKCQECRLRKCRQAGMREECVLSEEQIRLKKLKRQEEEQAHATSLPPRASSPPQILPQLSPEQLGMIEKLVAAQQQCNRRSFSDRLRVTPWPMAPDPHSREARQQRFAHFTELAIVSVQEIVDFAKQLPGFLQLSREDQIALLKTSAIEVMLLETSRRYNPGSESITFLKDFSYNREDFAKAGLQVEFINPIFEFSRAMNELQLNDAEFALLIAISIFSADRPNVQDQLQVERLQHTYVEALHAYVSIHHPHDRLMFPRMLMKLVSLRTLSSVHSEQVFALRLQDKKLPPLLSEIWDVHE
Method in brief: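 Chemical-induced reporter mRNA measured by RT-PCR with fluorescent labelling and capillary electrophoresis after 24 h dosing of transiently transfected HepG2 cells expressing exogenous NR-Gal4 chimeras; increases scored against DMSO baseline.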

outcome, inactive:
CN(C)c1ccncc1
CC1(C)CCC[C@]2(C)[C@H]3CCO[C@]3(C)CC[C@@H]12
CCC1CCCCC1
OCc1ccc(Cl)cc1Cl
Cc1occc(=O)c1OC(=O)C(C)C
CCOC(=O)COC(=O)c1cc(Oc2ccc(C(F)(F)F)cc2Cl)ccc1[N+](=O)[O-]
CC(C)c1ccccc1O
CCOc1ccc(N=Nc2ccc(C=Cc3ccc(N=Nc4ccc(OCC)cc4)cc3S(=O)(=O)O)c(S(=O)(=O)O)c2)cc1
COC(CC(C)CCCC(C)(C)O)OC (stereo not given)
CCc1ccc(O)c(OC)c1
COC(=O)c1ccc(C)cc1C1=NC(C)(C(C)C)C(=O)N1 (stereo not given) (tested in a mixture with another compound)
COc1cccc(OC)c1O
Cc1ncc([N+](=O)[O-])n1CCO
O=CCc1ccccc1
CCCCSCCCC

From PubChem BioAssay (EPA / NIEHS)
